Screening results as filed in PubChem BioAssay.
A selection: hits, their analogues and other compounds. The true share with any hit is near 3.4%.
PAFAH1B2 FP inh – PAFAH1B2 enzyme inhibitors, primary screen, biochemical, fluorescence polarization, human; Platelet-activating factor acetylhydrolase IB subunit alpha2 (Homo sapiens), P68402; recombinant PAFAH1B2, FP-rhodamine activity probe; inhibition, % at 3.39 µM; hit rate 1.2% among 340,000; AID 492953, 2010;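 active = inhibition above the mean of all tested compounds plus 3 SD, cut at about 24% in these data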;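 also: 0% = enzyme with DMSO and 100% = wells lacking PAFAH1B2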
Target sequence (P68402 whole entry, looked up): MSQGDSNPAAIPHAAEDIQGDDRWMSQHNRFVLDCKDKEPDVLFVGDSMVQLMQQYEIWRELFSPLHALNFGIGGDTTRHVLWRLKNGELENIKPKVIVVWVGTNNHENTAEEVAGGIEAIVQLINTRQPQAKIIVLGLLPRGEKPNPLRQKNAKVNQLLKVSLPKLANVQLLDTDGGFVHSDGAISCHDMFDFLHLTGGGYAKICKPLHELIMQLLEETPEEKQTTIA
PAFAH1B3 FP inh – PAFAH1B3 enzyme inhibitors, primary screen, biochemical, fluorescence polarization, human; Platelet-activating factor acetylhydrolase IB subunit alpha1 (Homo sapiens), Q15102; recombinant PAFAH1B3, FP-rhodamine probe; inhibition, % at 3.39 µM; hit rate 0.28% among 340,000; AID 492972, 2010;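 active = inhibition above the screen-wide average of all tested compounds plus 3 SD, cut at about 25% in these data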;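 also: 0% = enzyme with DMSO only and 100% = wells lacking PAFAH1B3 protein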
pPAFAH FP inh – pPAFAH enzyme inhibitors, primary screen, biochemical, fluorescence polarization, human; recombinant pPAFAH, FP-rhodamine probe fluorescence polarization; inhibition, % at 3.39 µM; hit rate 1.5% among 330,000; AID 463082, 2010;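 active = inhibition above the mean inhibition across the screen plus 3 SD, cut at about 25% in these data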;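 also: inhibitors block binding of the rhodamine activity-based probe so polarization drops; 0% = enzyme with DMSO and 100% = wells lacking pPAFAH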
Target sequence (Q13093 whole entry, looked up): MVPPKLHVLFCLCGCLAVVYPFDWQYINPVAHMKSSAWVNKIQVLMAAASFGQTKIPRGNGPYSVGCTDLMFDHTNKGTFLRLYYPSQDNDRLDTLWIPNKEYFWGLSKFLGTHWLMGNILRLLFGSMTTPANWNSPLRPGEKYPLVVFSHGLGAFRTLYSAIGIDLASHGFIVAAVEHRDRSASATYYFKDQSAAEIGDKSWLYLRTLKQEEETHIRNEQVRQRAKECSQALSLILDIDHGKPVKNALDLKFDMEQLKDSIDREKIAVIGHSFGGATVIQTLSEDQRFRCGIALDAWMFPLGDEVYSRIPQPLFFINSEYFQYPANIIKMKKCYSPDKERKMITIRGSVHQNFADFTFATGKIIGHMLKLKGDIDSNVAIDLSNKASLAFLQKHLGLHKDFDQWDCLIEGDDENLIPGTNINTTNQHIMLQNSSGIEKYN
PAFAH2 FP inh – PAFAH2 enzyme inhibitors, primary screen, biochemical, fluorescence polarization, human. Platelet-activating factor acetylhydrolase 2, cytoplasmic (Homo sapiens), Q99487. recombinant PAFAH2, FP-rhodamine activity probe. inhibition, % at 3.39 µM. hit rate 0.99% among 340,000. AID 492956, 2010;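 active = inhibition above the mean over all tested compounds plus 3 SD, cut at about 30% in these data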;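 also: inhibitors block probe labeling of enzyme so polarization drops; 0% = enzyme with DMSO and 100% = wells lacking PAFAH2 protein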
PP5 inh – PP5 phosphatase inhibitors, primary screen, biochemical, fluorescence; Serine/threonine-protein phosphatase 5 (Homo sapiens), P53041; purified PP5c, OMFP substrate fluorescence; inhibition, % at 6.7 µM; hit rate 0.18% among 320,000; AID 1987, 2009;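 active = inhibition above the campaign's mean inhibition across all tested compounds plus 3 SD, cut at about 9.5% in these data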;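 also: 0% = DMSO only and 100% = 100 µM cantharidin control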
PP1 inh – PP1-alpha phosphatase inhibitors, primary screen, counter-screen for PP5 inhibitor project, biochemical, fluorescence, OMFP substrate, single point; hit rate 0.9% among 320,000; inhibition, % at 6.7 µM; purified PP1alpha; Serine/threonine-protein phosphatase PP1-alpha catalytic subunit (Homo sapiens), P62136;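 active = inhibition above the mean inhibition of all tested compounds plus 3 SD, computed separately for each screening campaign, cut at about 15% in these data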
pPAFAH FP conf – pPAFAH (PLA2G7) enzyme inhibitors, confirmation, biochemical, fluorescence polarization, human. shares compounds with pPAFAH FP inh. recombinant pPAFAH, FP-Rh probe fluorescence polarization. inhibition, % at 3.39 µM. hit rate 72% among 2,300;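 active = mean inhibition of the triplicate above the hit cutoff set for the earlier primary screen, cut at about 25% in these data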;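 also: 0% = enzyme with DMSO and 100% = wells lacking pPAFAH enzyme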
* marks the source's active call; other numbers are inactive results; . = no result shown.

SMILES | PAFAH1B2 FP inh | PAFAH1B3 FP inh | pPAFAH FP inh | PAFAH2 FP inh | PP5 inh | PP1 inh | pPAFAH FP conf
C=CCn1c(SC(C)C(=O)Nc2ccc(Cl)cn2)nnc1C1CC1 (stereo not drawn) | -2 | -5 | -6 | -5 | -2 | -6 | .
COc1ccccc1NC(=O)CCCN1C(=O)C(c2ccccc2)Oc2cccnc21 (stereo not drawn) | 1 | 7 | -1 | 3 | 3 | 1 | .
COc1ccc(NC(=O)CSc2sc3c(O)cc(=O)[nH]c3c2C#N)c(OC)c1 | 9 | 13 | 36* | 23 | 1 | 13 | 14
Cc1coc2c1C(=O)C(=O)c1c-2ccc2c1CCCC2(C)C | 27* | 7 | 56* | 76* | 1 | 2 | 70*
COc1ccc(NS(=O)(=O)c2ccc(O)c(NC(=O)c3ccc(S(=O)(=O)N4CCCCCC4)cc3)c2)cc1 | 1 | -16 | 46* | -26 | -1 | 4 | 57*
Cc1ccc(NC(=S)NNc2ccc(C(=O)O)cc2[N+](=O)[O-])cc1C | 6 | 9 | 35* | 27 | 3 | -5 | 39*
O=C(O)c1cc(-n2cccc2)ccc1N1CCOCC1 | . | . | 6 | . | -1 | -10 | .
Cc1cc(C)cc(NC(=O)COC(=O)CN=C2NS(=O)(=O)c3ccccc32)c1 | 4 | -1 | 5 | 4 | -1 | -1 | .
C=CCn1c(SCC(=O)c2ccc(OC)cc2)nnc1-c1cc2cccc(OC)c2o1 | -3 | -3 | -1 | 0 | 2 | 3 | .
CC1(OC(=O)C2CCCC2)C(=O)C=C2C=C3CCCN3C=C2C1=O (stereo not drawn) | . | . | 15 | . | 2 | 6 | .
O=c1c(O)c(-c2cc(O)c(O)c(O)c2)oc2cc(O)cc(O)c12 | 32* | 41* | 66* | 9 | 0 | -1 | 81*
O=C(CCS(=O)(=O)c1ccc2c(c1)NC(=O)CS2)NCCc1ccccc1 | 2 | 8 | 5 | 3 | 0 | -2 | .
CCOC(=O)c1sc2nc(CC(=O)OC)nc(N(C)CCc3ccccn3)c2c1C | . | . | 0 | . | 2 | -1 | .
Cc1ccc(S(=O)(=O)NCC(c2cccnc2)N2CCOCC2)cc1 (stereo not drawn) | 3 | 1 | 5 | 4 | 3 | -1 | .
CCOc1cc(CNc2ccc(O)cc2)cc(Br)c1OCc1ccccc1F | 6 | 18 | 43* | 8 | 8 | 1 | 20
NS(=O)(=O)c1cccc(NC(=O)CN2C(=O)C(=O)N(Cc3ccccc3)C2=O)c1 | -6 | 6 | 4 | -6 | . | . | .
Cc1cc(C(=O)CN2C(=O)NC3(CCCc4sccc43)C2=O)c(C)n1-c1ccc(Cl)cc1 (stereo not drawn) | 2 | -4 | 40* | 2 | 1 | 8 | 42*
CCc1ccc2[nH]c(=O)c(CN(Cc3ccccc3OC)C(=O)Nc3ccccc3OC)cc2c1 | 4 | -3 | 8 | 4 | -1 | -2 | .
O=C(Nc1cc(S(=O)(=O)N2CCOCC2)ccc1O)c1ccc(NS(=O)(=O)c2ccc(Cl)s2)cc1 | 7 | -4 | 45* | 2 | -1 | -4 | 45*
COc1cc(C=NNc2ccc(S(=O)(=O)Nc3ccccc3C(=O)O)cc2[N+](=O)[O-])ccc1O | 31* | 21 | 63* | 48* | . | . | 78*
CCCc1ccc2oc(C(=O)N3CCC(O)CC3)c(C)c2c1 | -2 | 3 | 39* | -3 | 3 | -2 | 23
CCOc1ccc(NC(=S)NC(=O)/C=C/c2ccc(C)cc2)c([N+](=O)[O-])c1 | -2 | -21 | 38* | -9 | 0 | 2 | -2
CCc1sc(C(=O)Nc2nc(-c3ccccn3)cs2)cc1C | 0 | -3 | 9 | 8 | . | . | .
Cc1cccc(C(=O)NCC(=O)NC2CCC(C)CC2)c1 (stereo not drawn) | 4 | 1 | 9 | -11 | 1 | -4 | .
Cc1ccc(OCC(=O)N/N=C/C=C/c2ccco2)cc1 | -2 | -1 | 51* | 9 | -5 | 1 | 17
SMILES | PAFAH1B2 FP inh | PAFAH1B3 FP inh | pPAFAH FP inh | PAFAH2 FP inh | PP5 inh | PP1 inh | pPAFAH FP conf
COc1ccc(CNC(=O)c2cc(SC)ccc2Cl)cc1OC | 5 | 3 | -3 | 15 | 1 | -1 | .
Cc1ccc(-c2csc(NS(=O)(=O)c3cccc(F)c3)n2)o1 | 5 | 9 | 47* | 37* | . | . | 72*
CCn1c(=O)cc(SCC(=O)N(C)Cc2ccccc2)c2ccccc21 | 4 | 3 | 10 | 10 | -3 | -4 | .
Cc1cc(/C=C2/SC(=S)N(c3cccc(Cl)c3)C2=O)c(C)n1-c1cccnc1 | 2 | -6 | 39* | 9 | 1 | 7 | 37*
Cc1cc(O)c2c(c1O)C(=O)[C@]13C(=C2O)C(=O)[C@@H]2[C@@H](O)[C@H]1[C@@H]1[C@H](O)[C@H]3C(=O)C3=C(O)c4c(O)cc(C)c(O)c4C(=O)[C@]312 | 22 | 37* | 54* | 43* | . | . | 23
O=C(O)CC1S/C(=N/N=C/c2ccc(-c3ccc(Cl)c([N+](=O)[O-])c3)o2)NC1=O (stereo not drawn) | -2 | 0 | 36* | 7 | -1 | -1 | 6
O=C(OCCCN=C1NS(=O)(=O)c2ccccc21)c1cccs1 | 1 | 12 | 3 | 5 | 1 | -2 | .
N#CC1=C(N)Oc2n[nH]c(-c3cccs3)c2C1c1ccsc1 (stereo not drawn) | 10 | 8 | 38* | 10 | -3 | -4 | 6
O=C(Nc1ccncc1)c1cccc2ccccc12 | 0 | 10 | -3 | 1 | -1 | -1 | .
CCOP(=O)(OCC)c1nc(-c2cccc3ccccc23)oc1NCCc1ccc(OC)cc1 | -1 | 7 | 38* | 6 | 4 | 1 | 44*
N#Cc1nc(N2CCCC2)nc(N2CCCC2)n1 | 6 | -2 | 6 | -2 | -2 | -4 | .
Cc1ccccc1S(=O)(=O)Cc1ccc(C(=O)NCCCN2CCCC2)o1 | 5 | 0 | 35* | -8 | 0 | -1 | 0
COC(=O)c1ccc(/C=C/C(=O)OCC(=O)Nc2ncc(Cl)cc2Cl)cc1 | 6 | 4 | -3 | 29 | 3 | -1 | .
Cc1ccc(/C=N/NS(=O)(=O)c2ccc([N+](=O)[O-])cc2)o1 | 0 | 6 | 3 | 0 | -1 | -2 | .
CCCCNC(=O)c1ccc2nc(-c3ccco3)c(-c3ccco3)nc2c1 | 17 | 20 | 61* | 29 | 1 | 7 | 23
O=C(N/N=C/c1ccncc1)c1sc2ccccc2c1Cl | 4 | -2 | 1 | 2 | -2 | 1 | .
CCN1C(=O)C2C(c3ccccc3F)NC(Cc3ccc(O)cc3)(C(=O)OC)C2C1=O (stereo not drawn) | 7 | 7 | 48* | 7 | 2 | -1 | 2
O=C(/C=C/c1ccc(O)c(O)c1)c1ccc(S(=O)(=O)N2CCCCCC2)cc1 | 1 | 16 | 50* | 8 | 1 | 7 | 89*
O=C(NC(=S)Nc1ccccc1[N+](=O)[O-])c1ccccc1Cl | 3 | 7 | 8 | 6 | 2 | -2 | .
